Measured values: PubChem BioAssay (Tox21)
Values without a mark were called inactive. Inconclusive results are not listed. Entries that show only a call come without a potency. Activity calls are given as the source filed them. Unless noted, the call rests on the fitted dose curve; in most records, active means well fitted curve in the direction sought with a large enough effect in the repeat runs; inconclusive means weak or mixed curves; inactive means no such curve, though single readings can be large; an effect the other way counts as inactive or inconclusive.

Experiments:
[1] = qHTS assay for small molecules that induce genotoxicity in human embryonic kidney cells expressing luciferase-tagged ATAD5 (AID 651632); further: nearly all actives have a fitted effect of over 15% in size; further: potency means the concentration at half of the fitted maximal effect
Procedure, shortened: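 Genotoxicity read-out via ATAD5-luciferase: HEK293T cells, 16 hr compound incubation at 37C, Amplite detection.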

[2] = qHTS assay for small molecule agonists of the p53 signaling pathway - cell viability (AID 651633; calls by dose curve; further: nearly all actives have a fitted effect of over 30% in size; further: potency means the concentration at half of the fitted maximal effect)
Procedure, shortened: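 p53RE-bla cells, seeded at 4,000 per well and rested 5 h at 37 C/5% CO2, received compounds in DMSO for 16 h at 37 C. CellTiter-Glo was then added, and luminescence was read after 30 min at room temperature to gauge cytotoxicity.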

[3] = qHTS assay for small molecules that induce genotoxicity in human embryonic kidney cells expressing luciferase-tagged ATAD5 - cell viability (AID 651634; calls by dose curve; further: nearly all actives have a fitted effect of over 25% in size)
Procedure, shortened: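 Live-cell protease activity (CellTiter-Fluor, fluorescence) indicates viability. HEK293T cells with luciferase-tagged ATAD5; 15.5 hr compound treatment at 37C.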

[4] = qHTS assay for small molecule disruptors of the mitochondrial membrane potential - cell viability (AID 720634; calls by dose curve; further: nearly all actives have a fitted effect of over 20% in size; further: potency means the concentration at half of the fitted maximal effect)
Procedure, shortened: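 Human hepatoma HepG2 cells were treated for 1 hr with test chemicals, then given m-MPI dye and CellTiter-Glo. Cell viability reflects luminescence proportional to cellular ATP.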

[5] = qHTS assay to test for compound auto fluorescence at 535 nm (green) in HepG2 cells (AID 720675)
[6] = qHTS assay to test for compound auto fluorescence at 460 nm (blue) in HEK293 cells (AID 720678)
Procedure, shortened: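 Measured: blue fluorescence (Ex 405/Em 460 nm) of compound-treated HEK293 cells, incubated overnight at 37C with 5% CO2 and scaled to triamterene equivalents.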

[7] = qHTS assay to test for compound auto fluorescence at 590 nm (red) in HEK293 cells (AID 720679)
Procedure, shortened: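 Using HEK293 cells at 2,000 per well, the screen added 23 nL of each compound after cell attachment and incubated overnight (37C, 5% CO2). The plate reader then captured red-label fluorescence, Ex/Em 540/590nm.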

[8] = qHTS assay for small molecule disruptors of the mitochondrial membrane potential (AID 720635); further: potency means the concentration at half of the fitted maximal effect
Procedure, shortened: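 HepG2 cells (2,000/well) attached overnight at 37C, then took compound for 1 hr at 37C, 5% CO2. Mito-MPS dye was added for 30 min; fluorescence was read at 490/535 nm (monomers) and 540/590 nm (aggregates).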

[9] = qHTS assay to test for compound auto fluorescence at 590 nm (red) in HepG2 cells (AID 720674)
Procedure, shortened: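 Intrinsic compound fluorescence in the red window (Ex/Em 540/590 nm) is measured in attached HepG2 cells exposed for 1 hr, DMSO vehicle as baseline, benchmarked to Rose Bengal sodium.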

SMILES | Potency [1] | Potency [2] | Potency [3] | Potency [4] | Potency [5] | outcome [6] | Potency [7] | Potency [8] | Potency [9] | fluorescence, relative to Rose Bengal [9] | fluorescence, % of fluorescein control [5] | fluorescence, % of triamterene [6] | fluorescence, % of fluorescent control [7]
OC(C#CCN1CCCC1)(c1ccccc1)c1ccccc1 | inactive | inactive | inactive | inactive | inactive | inactive | inactive |  |  |  |  |  | 
Brc1c2ccccc2cc2ccccc12 | inactive | inactive |  | 55 µM (active) | inactive | inactive | inactive | 30.9 µM (active) | inactive |  |  |  | 
COc1cc2nc(N(C)CCCNC(=O)C3CCCO3)nc(N)c2cc1OC (centres undefined) | inactive | inactive |  |  |  |  |  | inactive |  | -0.119% [at 18.6 µM] | -0.0701% [at 18.6 µM] | -0.108% [at 18.6 µM] | -0.585% [at 18.6 µM]
O=C(O)c1nc(Cl)c(Cl)c(Cl)c1Cl | inactive |  | inactive | inactive | inactive | inactive | inactive | inactive | inactive |  |  |  | 
Cc1oc(-c2ccccc2)nc1CCOc1cccc2c1ccn2CCC(=O)O | inactive | inactive |  | inactive |  | inactive | inactive |  | inactive |  |  |  | 
CCN(CC)CCOC(=O)C(Cc1cccc2ccccc12)CC1CCCO1 (centres undefined) | inactive | inactive |  | inactive |  |  |  |  |  | -0.202% [at 18.6 µM] |  | 0.0425% [at 18.6 µM] | 0.195% [at 18.6 µM]
CC(C)Nc1ccc(NC(C)C)c2c1C(=O)c1ccccc1C2=O | inactive | inactive |  |  |  | inactive | inactive | 11.3 µM (active) | inactive |  |  |  | 
COc1cc2c(cc1OC)C(C(C(=O)N(CCc1ccc(OC)c(OC)c1OC)CCc1ccc(OC)c(OC)c1OC)c1ccccc1)=NCC2 (centres undefined) | inactive | inactive |  | inactive | inactive | inactive | inactive |  | inactive |  |  |  | 
CCCCCCCC/C=C\CCCCCCCC(=O)OCC | inactive | inactive |  | inactive | inactive | inactive | inactive | inactive |  |  |  |  | 
CCCCCCc1ccc(-c2ccc(C#N)cc2)cc1 | inactive | inactive |  | inactive | inactive | inactive | inactive | 26.8 µM (active) | inactive |  |  |  | 
CCCOC(C(=O)OC1CCN(C)CC1)(c1ccccc1)c1ccccc1 | inactive | inactive | inactive |  | inactive | inactive | inactive |  | inactive |  |  |  | 
CCCCOC(=O)CCCCCCCC(=O)OCCCC | inactive | inactive | inactive |  |  | inactive | inactive | inactive | inactive |  |  |  | 
O=C(O)c1ccc(-n2nc(-c3ccccc3O)nc2-c2ccccc2O)cc1 | inactive | 13.3 µM (active) |  | inactive | inactive | inactive | inactive |  | inactive |  |  |  | 
COc1ccc(C(=O)Nc2nc3ccccc3c(NCc3ccccc3)c2C#N)cc1 | inactive | inactive |  |  | inactive | inactive | inactive | 5.45 µM (active) | inactive |  |  |  | 
O=C(O)c1ccc(S(=O)(=O)O)cc1C(=O)O | inactive | inactive |  |  | inactive | inactive | inactive |  | inactive |  |  |  | 
C=C1C(=C/C=C2\CCC[C@]3(C)[C@@H]([C@H](C)/C=C/[C@@H](O)C4CC4)CC[C@@H]23)C[C@@H](O)C[C@@H]1O | inactive | 26.6 µM (active) |  |  | inactive | inactive | inactive | 22.1 µM (active) | inactive |  |  |  | 
O=C(O)C1(C(=O)Nc2ccc(Cl)cc2Cl)CC1 | 1.93 µM (active) | inactive |  |  | inactive | inactive | inactive | 8.63 µM (active) | inactive |  |  |  | 
CCCCCCCCCCCCCCOS(=O)(=O)O | inactive |  | inactive | inactive | inactive | inactive | inactive |  | inactive |  |  |  | 
CCOC(=O)NCCOc1ccc(Oc2ccccc2)cc1 | inactive |  | inactive |  |  | inactive | inactive | 27.3 µM (active) | inactive |  |  |  | 
CC[N+](C)(CC)CCOC(=O)C(O)(c1ccccc1)C1CCCCC1 (centres undefined) | inactive |  | inactive | inactive | inactive | inactive | inactive | inactive |  |  |  |  | 
C=CC(=O)OCCOCCOCCOCCOC(=O)C=C |  | inactive |  | inactive | inactive | inactive | inactive | inactive | inactive |  |  |  | 
CCCCNc1ccc(C(=O)OCCOCCOCCOCCOCCOCCOCCOCCOCCOC)cc1 | inactive |  | inactive | inactive |  |  |  | 3.2 µM (active) |  | -0.666% [at 18.6 µM] |  | -0.29% [at 18.6 µM] | 0.183% [at 18.6 µM]
COc1cccc(N(C)C(=S)Oc2ccc3c(c2)CCCC3)n1 |  |  | inactive |  | inactive | inactive | inactive | 29.8 µM (active) | inactive |  |  |  | 
O=C(O)CC(=O)C(=O)O | inactive |  | inactive | inactive | inactive | inactive | inactive |  | inactive |  |  |  | 
CNCCCCOc1ccccc1Cc1ccccc1 | inactive |  | inactive |  | inactive | inactive | inactive |  | inactive |  |  |  | 
O=C1CCCCCCCCCCCC(=O)OCCO1 | inactive |  | inactive | inactive | inactive | inactive | inactive |  | inactive |  |  |  | 
C#Cc1cccc(Nc2ncnc3cc(OCCOC)c(OCCOC)cc23)c1 | inactive |  |  | inactive | inactive | inactive | inactive |  | inactive |  |  |  | 
